From PubChem BioAssay (EPA / NIEHS) come the findings set out here.

Holding throughout (details): mRNA level, 48 h; actives raise or lower the signal
Read-out in assay [1]: Apoptosis regulator Bcl-2 (Homo sapiens) (UniProt P10415)
Briefly: LTEA_HepaRG_BCL2: Life Technologies and Expression Analysis (LTEA) Assay for Bcl-2 gene using HepaRG (AID 2283475). A digest of the protocol: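 Each chemical was tested in duplicate on HepaRG cultures held in serum-free induction medium for 48 h, highest concentration 100 uM with half-log dilutions. Transcript levels came from multiplexed qRT-PCR, normalised to housekeeping genes; activity was scored in either direction relative to DMSO.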

Read-out in assay [2]: Caspase-3 (Homo sapiens) (UniProt P42574)
The assay can be described thus: LTEA_HepaRG_CASP3: Life Technologies and Expression Analysis (LTEA) Assay for cysteine-aspartic acid protease (CASP3) using HepaRG (AID 2283477). An outline of the steps:
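Differentiated human HepaRG cells in serum-free induction medium were exposed 48 h to 8-point half-log concentrations from 100 uM (0.5% DMSO vehicle). CASP3 mRNA was measured by qRT-PCR, normalised to ACTB, GAPDH and POLR2A, with bidirectional fitting against DMSO.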

Read-out in assay [3]: Cytochrome P450 (CYP24A1), CYP24A1 (gene 1591)
The assay can be described thus: LTEA_HepaRG_CYP24A1: Life Technologies and Expression Analysis (LTEA) Assay for Cytochrome P450 (CYP24A1) using HepaRG (AID 2283478). An outline of the steps: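 Differentiated HepaRG cells, pre-cultured 48 h, were exposed in duplicate for 48 h in serum-free induction medium to 8 half-log concentrations (top 100 uM, 0.5% DMSO). CYP24A1 mRNA was quantified by TaqMan qRT-PCR, normalized to ACTB/GAPDH/POLR2A, fitted bidirectionally versus DMSO.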

Read-out in assay [4]: Cytochrome P450 (CYP1A2), CYP1A2 (gene 1544)
The assay can be described thus: LTEA_HepaRG_CYP1A2: Life Technologies and Expression Analysis (LTEA) Assay for Cytochrome P450 (CYP1A2) using HepaRG (AID 2283479). An outline of the steps: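 Differentiated human HepaRG cells in serum-free induction medium were exposed in duplicate for 48 h to 8-point half-log concentrations up to 100 uM in 0.5% DMSO. CYP1A2 mRNA measured by qRT-PCR, normalized to ACTB, GAPDH, POLR2A; bidirectional fit vs DMSO.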

Read-out in assay [5]: cysteine-aspartic acid protease (CASP8), CASP8 (gene 841)
Briefly: LTEA_HepaRG_CASP8: Life Technologies and Expression Analysis (LTEA) Assay for cysteine-aspartic acid protease (CASP8) using HepaRG (AID 2283480). An outline of the steps:
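qRT-PCR readout of CASP8 mRNA, normalized to three housekeeping genes, after 48 h chemical exposure of HepaRG cells; 8-point half-log series, top 100 uM, 0.5% DMSO vehicle. Bidirectional curve fitting against DMSO baseline.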

Read-out in assay [6]: Cytochrome P450 (CYP2B6), CYP2B6 (gene 1555)
Briefly: LTEA_HepaRG_CYP2B6: Life Technologies and Expression Analysis (LTEA) Assay for Cytochrome P450 (CYP2B6) using HepaRG (AID 2283481). A digest of the protocol:
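Differentiated HepaRG cells, serum-free induction medium, exposed 48 h in duplicate to 8-point half-log concentrations from 100 uM in 0.5% DMSO. CYP2B6 mRNA by qRT-PCR, normalized to ACTB, GAPDH, POLR2A; bidirectional fit versus DMSO.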

Read-out in assay [7]: Cytochrome P450 2C19 (Homo sapiens) (UniProt P33261)
Briefly: LTEA_HepaRG_CYP2C19: Life Technologies and Expression Analysis (LTEA) Assay for CYP2C19 using HepaRG (AID 2283482). An outline of the steps:
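Differentiated human HepaRG cells were exposed for 48 h in serum-free induction medium to 8 concentrations (top 100 uM, half-log steps, 0.5% DMSO). CYP2C19 mRNA was measured by qRT-PCR, normalized to ACTB/GAPDH/POLR2A, and fitted bidirectionally against DMSO.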

Read-out in assay [8]: CYP2C8 (gene 1558)
Briefly: LTEA_HepaRG_CYP2C8: Life Technologies and Expression Analysis (LTEA) Assay for CYP2C8 using HepaRG (AID 2283483). An outline of the steps: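 HepaRG (human liver line), 48 h chemical exposure, 8-pt half-log series from 100 uM, 0.5% DMSO vehicle. Readout: CYP2C8 transcript by qRT-PCR, housekeeping-normalized. Bidirectional fit vs DMSO baseline.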

Read-out in assay [9]: CYP2C9 (gene 1559)
The assay can be described thus: LTEA_HepaRG_CYP2C9: Life Technologies and Expression Analysis (LTEA) Assay for CYP2C9 using HepaRG (AID 2283484). An outline of the steps:
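HepaRG, 48 h dosing, 8-pt half-log series, top 100 uM, 0.5% DMSO vehicle. Read-out: CYP2C9 transcript by TaqMan qRT-PCR, housekeeping-normalized (ACTB/GAPDH/POLR2A). Gain or loss fitted vs DMSO baseline.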

Read-out in assay [10]: CYP2E1 (gene 1571)
Briefly: LTEA_HepaRG_CYP2E1: Life Technologies and Expression Analysis (LTEA) Assay for CYP2E1 using HepaRG (AID 2283485). An outline of the steps: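 Assay uses 48 h exposure of HepaRG hepatic cells, eight concentrations to 100 uM. Expression of CYP2E1 is quantified by TaqMan qRT-PCR with ACTB, GAPDH and POLR2A normalization; curves fitted in both directions relative to vehicle.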

Read-out in assay [11]: CYP4A11 (gene 1579)
Briefly: LTEA_HepaRG_CYP4A11: Life Technologies and Expression Analysis (LTEA) Assay for CYP4A11 using HepaRG (AID 2283486). An outline of the steps: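 Differentiated HepaRG cells, serum-free induction medium, exposed 48 h in duplicate to 8-point half-log series from 100 uM in 0.5% DMSO. CYP4A11 mRNA measured by qRT-PCR, normalized to ACTB, GAPDH, POLR2A; bidirectional fit versus DMSO.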

Read-out in assay [12]: Cytochrome P450 3A4 (Homo sapiens) (UniProt P08684)
Briefly: LTEA_HepaRG_CYP3A4: Life Technologies and Expression Analysis (LTEA) Assay for CYP3A4 using HepaRG (AID 2283487). A digest of the protocol: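 HepaRG, 48 h exposure, 8-pt CRC from 100 uM (half-log), 0.5% DMSO, duplicates; serum-free induction medium. Readout: CYP3A4 mRNA, qRT-PCR, ACTB/GAPDH/POLR2A normalization. Bidirectional fit vs DMSO.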

Read-out in assay [13]: DNA damage-inducible transcript 3 (DDIT3), DDIT3 (gene 1649)
Briefly: LTEA_HepaRG_DDIT3: Life Technologies and Expression Analysis (LTEA) Assay for DNA damage-inducible transcript 3 (DDIT3) using HepaRG (AID 2283488). A digest of the protocol:
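Eight-point concentration-response (100 uM highest, half-log dilutions) in HepaRG, 48 h, duplicate wells. Endpoint: qRT-PCR mRNA, normalized (ACTB, GAPDH, POLR2A), bidirectional fitting with DMSO as baseline.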

Read-out in assay [14]: Pro-epidermal growth factor (Homo sapiens) (UniProt P01133)
Briefly: LTEA_HepaRG_EGF: Life Technologies and Expression Analysis (LTEA) Assay for Epidermal growth factor (EGF) using HepaRG (AID 2283489). An outline of the steps:
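Differentiated human HepaRG cells, plated 48 h then switched to serum-free induction medium, were exposed for 48 h to test chemicals (8-point half-log series, top 100 uM, 0.5% DMSO). EGF mRNA was quantified by qRT-PCR, normalized to ACTB, GAPDH, POLR2A.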

Read-out in assay [15]: Early growth response protein 1 (EGR1) transcription factor, EGR1 (gene 1958)
Briefly: LTEA_HepaRG_EGR1: Life Technologies and Expression Analysis (LTEA) Assay for Early growth response protein 1 (EGR1) transcription factor using HepaRG (AID 2283490). An outline of the steps: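 HepaRG, 48 h exposure, 8-pt half-log series from 100 uM, 0.5% DMSO vehicle; EGR1 transcript by TaqMan qRT-PCR (Fluidigm array), housekeeping-normalized; bidirectional fit relative to DMSO baseline.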

Read-out in assay [16]: Ezrin (EZR), EZR (gene 7430)
Briefly: LTEA_HepaRG_EZR: Life Technologies and Expression Analysis (LTEA) Assay for Ezrin (EZR) using HepaRG (AID 2283491). A digest of the protocol:
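Read-out is EZR transcript level by qRT-PCR, normalized to three housekeeping genes and fitted bidirectionally against the DMSO control. Human HepaRG cells received test chemicals for 48 h at eight half-log concentrations up to 100 uM in 0.5% DMSO.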

Read-out in assay [17]: CYP3A5 (gene 1577)
The assay can be described thus: LTEA_HepaRG_CYP3A5: Life Technologies and Expression Analysis (LTEA) Assay for CYP3A5 using HepaRG (AID 2283493). An outline of the steps: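 Readout was CYP3A5 mRNA by qRT-PCR. HepaRG cultures were exposed for 48 h in serum-free induction medium to chemicals at up to 100 uM, and responses were fitted in both directions relative to DMSO vehicle.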

Read-out in assay [18]: Fatty Acid-Binding Protein 1 (FABP1), FABP1 (gene 2168)
Briefly: LTEA_HepaRG_FABP1: Life Technologies and Expression Analysis (LTEA) Assay for Fatty Acid-Binding Protein 1 (FABP1) using HepaRG (AID 2283494). An outline of the steps: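 qRT-PCR readout of FABP1 transcript (normalized to three housekeeping genes) after 48 h chemical exposure of HepaRG cells; eight concentrations, half-log steps, max 100 uM, 0.5% DMSO vehicle; gain or loss fitted relative to DMSO baseline.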

The source made the active and inactive calls. The calls were made as follows: active = hit-call score of the fitted dose curve at least 0.9, where 1 is the maximum; inactive = score below 0.9.

Cytochrome P450 3A4 (Homo sapiens), sequence (P08684 whole entry, looked up): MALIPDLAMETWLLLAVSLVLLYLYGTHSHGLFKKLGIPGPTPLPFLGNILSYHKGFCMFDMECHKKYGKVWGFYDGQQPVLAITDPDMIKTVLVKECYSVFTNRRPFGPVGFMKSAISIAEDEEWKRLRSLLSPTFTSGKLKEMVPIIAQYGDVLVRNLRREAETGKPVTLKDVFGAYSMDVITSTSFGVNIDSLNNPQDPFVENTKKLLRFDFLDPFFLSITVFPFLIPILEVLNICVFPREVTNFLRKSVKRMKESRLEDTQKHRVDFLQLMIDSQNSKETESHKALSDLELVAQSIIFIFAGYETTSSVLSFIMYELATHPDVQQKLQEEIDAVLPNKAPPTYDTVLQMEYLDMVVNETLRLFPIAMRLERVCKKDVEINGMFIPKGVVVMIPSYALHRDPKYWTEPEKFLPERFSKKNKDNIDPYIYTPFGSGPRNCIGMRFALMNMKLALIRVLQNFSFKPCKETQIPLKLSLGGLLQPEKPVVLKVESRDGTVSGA
Caspase-3 (Homo sapiens), sequence (P42574 whole entry, looked up): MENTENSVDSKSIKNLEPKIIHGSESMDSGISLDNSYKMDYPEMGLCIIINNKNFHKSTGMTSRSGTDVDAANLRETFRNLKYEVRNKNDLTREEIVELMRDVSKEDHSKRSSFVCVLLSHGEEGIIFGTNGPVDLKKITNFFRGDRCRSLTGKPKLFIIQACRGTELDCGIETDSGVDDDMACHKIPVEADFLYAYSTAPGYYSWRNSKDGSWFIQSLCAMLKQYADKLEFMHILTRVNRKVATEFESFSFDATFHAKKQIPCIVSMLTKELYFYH
Cytochrome P450 2C19 (Homo sapiens), sequence (P33261 whole entry, looked up): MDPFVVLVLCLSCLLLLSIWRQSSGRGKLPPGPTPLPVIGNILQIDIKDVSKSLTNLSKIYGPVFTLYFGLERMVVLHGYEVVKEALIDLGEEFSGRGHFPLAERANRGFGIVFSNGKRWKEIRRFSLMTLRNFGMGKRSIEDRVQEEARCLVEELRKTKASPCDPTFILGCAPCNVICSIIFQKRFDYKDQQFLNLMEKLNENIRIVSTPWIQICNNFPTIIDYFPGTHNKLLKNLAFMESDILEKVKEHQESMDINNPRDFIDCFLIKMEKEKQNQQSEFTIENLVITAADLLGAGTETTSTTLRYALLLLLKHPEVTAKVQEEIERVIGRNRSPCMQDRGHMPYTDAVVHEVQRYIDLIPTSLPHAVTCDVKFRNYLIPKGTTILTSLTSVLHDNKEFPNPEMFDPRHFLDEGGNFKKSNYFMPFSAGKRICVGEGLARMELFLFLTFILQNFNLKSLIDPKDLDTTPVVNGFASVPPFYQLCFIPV
Apoptosis regulator Bcl-2 (Homo sapiens), sequence (P10415 whole entry, looked up): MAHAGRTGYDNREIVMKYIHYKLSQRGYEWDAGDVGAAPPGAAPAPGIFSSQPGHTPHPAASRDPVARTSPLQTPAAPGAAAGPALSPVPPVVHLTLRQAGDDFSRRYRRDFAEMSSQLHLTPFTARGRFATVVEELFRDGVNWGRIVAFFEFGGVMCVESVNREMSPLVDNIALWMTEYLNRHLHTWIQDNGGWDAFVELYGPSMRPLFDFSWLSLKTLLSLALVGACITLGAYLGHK

Consider `CCN(CC)CCNc1ccc(CNC=O)c2sc3ccc(OC)cc3c(=O)c12`, for which the compound was called inactive in assay [1], in assay [3], in [4], in assay [7], in [8] and in [13]. Moreover, the compound was called inactive in assay [14]. Besides, the half-maximal activity concentration (AC50) in assay [2] is 72.7 µM (active); in assay [5], 50 µM (active); in assay [6], 7.58 µM (active); in [9], 16.8 µM (active); in assay [10], 12.8 µM (active); in [11] it was 26 µM (active). Further, the AC50 in assay [12] was 50 µM (active); in assay [15], 88.2 µM (active); in assay [16], 76.2 µM (active); in assay [17] it was 50 µM (active); in assay [18], 21.5 µM (active).

Take `Cc1cc(CCN2CCN(c3nsc4ccccc34)CC2)cc2c1NC(=O)CC2(C)C`: the AC50 in [1] was 68.2 µM (active); in [4], 12.6 µM (active); in [6] it was 79.7 µM (active); in assay [7], 88.4 µM (active); in [8], 82.5 µM (active); in assay [9], 80.3 µM (active). Also, the AC50 is 66.2 µM (active) in assay [10]; 63.9 µM (active) in assay [11]; 92 µM (active) in assay [12]; 71.9 µM (active) in assay [13]; 9.92 µM (active) in assay [16]; 69.7 µM (active) in assay [18]. In addition, the call in [2], in assay [3], in assay [5], in [14], in [15] and in assay [17] was inactive.

With `C=C(C)C(=O)OCCC(F)(F)C(F)(F)C(F)(F)C(F)(F)C(F)(F)C(F)(F)F`, the result in [1], in assay [2], in [3], in assay [4], in assay [5] and in assay [7] was inactive. The result in assay [8], in [9], in assay [11], in assay [12], in [13] and in assay [14] was inactive. For the same compound, the result in assay [15], in assay [16], in [17] and in assay [18] was inactive. Also, the figures for the AC50 in assay [6] and in assay [10] were 11.8 µM (active) and 20.1 µM (active), respectively.

One may read the AC50 as the concentration giving half of the maximal activity seen.
